Screens as filed in PubChem.
FBPA Giardia inh: inhibitors of Giardia lamblia fructose-1,6-bisphosphate aldolase | purified Giardia FBPA | AID 2451 | 0.71% of 290,000 active | A8B2U2 | Potency, µM (highest dose often 59.6 µM), inactives show at the top dose activity, negative = inhibition, hits mostly inhibitors; also: nearly all actives have a fitted effect of over 55% in size
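40 nM FBPA preincubated 10 min at RT with compound (up to 57.5 uM final), then substrate plus GAPDH/TPI/NAD/arsenate coupling and diaphorase/resazurin added. Fluorescence read after 20 min at RT, 525/598 nm.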
Sm TGR block: S. mansoni TGR enzyme inhibition | 3% of 360,000 active | purified TGR, DTNB reduction, TNB absorbance 405 nm | Q962Y6 | Potency, µM (top dose mostly 114 µM), without a hit: at the top dose activity change, negative = inhibition, hits mostly inhibitors; also: nearly all actives have a fitted effect of over 60% in size
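TGR 20 nM + NADPH 100 uM (dispensed conc.), cpd preinc 15 min RT; start with NADPH (500 uM addition) then DTNB (15 mM addition). Kinetic TNB absorbance, 405 nm filter. Four-parameter Hill fit across titration.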
Tb PYK inh: blocks Trypanosoma brucei pyruvate kinase; Q57TT1; TbPYK enzyme, Kinase-Glo Plus ATP luminescence, 45 min; Potency, µM (titrated, usually from 76.8 µM), for the others: top-dose activity, negative = inhibition, usual class: inhibitors; 0.12% of 410,000 active; AID 624173; also: nearly all actives have a fitted effect of over 50% in size
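In this concentration-response screen, enzyme-free wells defined baseline while DMSO plates tracked drift. Each reaction combined TbPYK, substrate, compound and 130 uM ADP for 45 min at room temperature. Kinase-Glo Plus luminescence gave the signal.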
LmPK inh: blocks Leishmania mexicana pyruvate kinase activity; purified LmPK, Kinase-Glo ATP luminescence, 1 h; Potency, µM (titrated, usually from 57.5 µM), without a hit: at the top dose activity change, negative = inhibition, most hits filed as inhibitors; 0.37% of 290,000 active
Target sequence (Q27686 whole entry, looked up): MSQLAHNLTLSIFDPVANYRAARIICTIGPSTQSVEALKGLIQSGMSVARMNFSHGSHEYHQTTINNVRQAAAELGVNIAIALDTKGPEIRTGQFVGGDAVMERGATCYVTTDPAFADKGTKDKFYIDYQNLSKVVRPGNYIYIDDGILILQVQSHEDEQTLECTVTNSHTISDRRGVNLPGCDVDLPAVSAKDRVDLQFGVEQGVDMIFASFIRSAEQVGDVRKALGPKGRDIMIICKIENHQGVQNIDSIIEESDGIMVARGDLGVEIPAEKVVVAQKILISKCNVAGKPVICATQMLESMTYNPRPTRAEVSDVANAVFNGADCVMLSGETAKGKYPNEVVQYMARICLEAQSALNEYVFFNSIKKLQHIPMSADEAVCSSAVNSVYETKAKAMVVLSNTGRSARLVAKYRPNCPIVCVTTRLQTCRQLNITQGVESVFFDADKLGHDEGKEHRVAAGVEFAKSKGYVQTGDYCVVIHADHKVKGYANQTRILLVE
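ATP generated from ADP (0.1 mM) and PEP (0.5 mM) by 0.1 nM LmPK over 1 h at room temperature (pH 7.2 imidazole buffer) was detected by coupled luciferase luminescence. Values were normalized to uninhibited and no-enzyme wells.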
RE007 growth inh: less growth of the S. pombe RE007 Vpr strain; AID 651644; S. pombe RE007 Vpr strain, BacTiter-Glo ATP luminescence, 24 h; Potency, µM (top dose mostly 92.2 µM), for inactives: at the highest dose activity change, negative = less growth, hits mostly inhibitors; 0.21% of 360,000 active; active = well fitted falling curve with a large enough effect; inconclusive = small, poorly fitted or top-dose-only effect; inactive = no such curve, though single readings can be large or run the other way; also: nearly all actives have a fitted effect of over 50% in size
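Fission yeast strain RE007, carrying one chromosomally integrated HIV-1 vpr copy, was seeded at OD 0.01 in PMG+AL medium with 23 nL pinned compound. After 24 h at 30 °C and 99% humidity, viability was read by BacTiter-Glo luminescence.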
* marks the source's active call; other numbers are inactive results; ? = inconclusive; · = not tested or not shown; [ ] = remark or other dose. Shown are actives, neighbours in structure and some others; about 3.3% of the full set was active somewhere. Unless noted, calls follow the shape of the dose curve; as a rule, active = well fitted curve in the direction sought with a large enough effect; inconclusive = small, poorly fitted or top-dose-only effect, or another doubt; inactive = no such curve, though single readings can be large; an effect the other way counts as inactive or inconclusive. % is scaled to controls: 0 for no effect and ±100 for the full control effect; potency is read from the fitted curve at half-maximal effect.

SMILES | FBPA Giardia inh | Sm TGR block | Tb PYK inh | LmPK inh | RE007 growth inh
O=C(NCc1ccccc1)C(CCc1ccccc1)n1c(=O)c(-c2cc3ccccc3[nH]2)nc2ccccc21 (stereo unspecified) | · | · | · | · | 6.2%
O=C(CCl)NNC(=O)c1c(O)c2ccccc2[nH]c1=O | -28.4% | 14.1µM* | 5.4% | -0.5% | -1.1%
O=C1C(c2[nH]c3ccc(S(=O)(=O)O)cc3c2O)=Nc2ccc(S(=O)(=O)O)cc21 | 17.7µM* | · | 0.0% | · | ·
O=c1c(-c2ccco2)[n+]([O-])c2ccccc2n1OCc1ccccn1 | -20.0% | 17.8µM* | 2.4% | -3.2% | -12.8%
COC(=O)C1=C(C)NC(C)=C(C(=O)OCCN(C)Cc2ccccc2)[C@H]1c1cccc([N+](=O)[O-])c1 | -4.0%[21.7 µM] | · | · | · | ·
CCCOc1cccc(C2C(C(=O)c3ccc(C)o3)=C(O)C(=O)N2c2nc(C)c(C(C)=O)s2)c1 (stereo unspecified) | ? | 35.5µM* | -8.7% | 5.1% | 9.4%
CCOc1cc(C(C(=O)NCC2CCCO2)N(C(=O)Cn2nnc3ccccc32)c2ccc(NC(C)=O)cc2)ccc1O (stereo unspecified) | · | 22.4µM* | -7.7% | -2.2% | 2.5%
CCOc1ccc(NC(=O)CN2CCN(CC(=O)c3ccc(OC)c(OC)c3)CC2)cc1 | 0.1% | 31.6µM* | -9.2% | -1.7% | -6.1%
COC(=O)CN1C(=O)[C@H]2[C@@H](c3ccc(C)o3)N3C(=O)CN(CC4CC4)C(=O)[C@@]3(C)[C@H]2C1=O | 8.5% | 15.8µM* | -26.0% | 3.6% | -3.8%
Cc1ccc(-n2c(-c3ccncc3)n[nH]c2=S)cc1C | -27.4% | -4.1% | ? | -2.4% | -0.4%
Cc1sc2nc(SCC(=O)Nc3ccc(S(N)(=O)=O)cc3)[nH]c(=O)c2c1C | -27.2% | -7.0% | -7.3% | 4.3% | 0.4%
O=C1c2ccccc2C(=O)N1CCCCN(C(=O)c1ccco1)c1ccc(Cl)cc1 | -10.5% | 0.0% | 3.2% | -4.1% | 7.7%
CN(C(=O)Cn1nc(Cl)ccc1=O)C1CCCN(Cc2ccccc2F)C1 (stereo unspecified) | · | 0.1% | -1.4% | 0.8% | -12.6%
O=C(CC1SC(N2CCOCC2)=NC1=O)Nc1ccccc1Cl (stereo unspecified) | · | 44.7µM* | 6.4% | · | -4.3%
Cc1ccc(-n2ncc3c(N4CCN(CCO)CC4)ncnc32)cc1Cl | · | 7.94µM* | 0.8% | · | ·
COC(=O)c1sc(=S)sc1C(=O)OC | -6.1% | -22.6% | -11.6% | 2.8% | 31.6µM*
Cc1ccccc1NS(=O)(=O)c1cc(S(C)(=O)=O)ccc1C | 0.2% | 0.0% | -0.1% | -5.3% | -8.3%
CC1(C)CC(C#N)(N2CCOCC2)CCO1 (stereo unspecified) | -14.8% | 12.6µM* | 6.8% | 2.1% | -17.6%
Cc1ccc(C2C(C#N)=C(N)Oc3c2oc(CO)cc3=O)o1 (stereo unspecified) | ? | 39.8µM* | 5.5% | 4.2% | -17.1%
COc1ccc(CN(C(=O)c2ccco2)c2ccc(Br)cc2)cc1OC | 10.2% | -12.0% | 4.3% | 2.8% | 15.3%
CCOC(=O)c1cnc2cc(C)ccn2c1=O | 6.4% | 0.4% | -7.9% | -5.3% | -21.1%
O=C(NNC(=O)c1ccc([N+](=O)[O-])cc1)c1ccc(Br)cc1 | 0.4% | -3.1% | 1.3% | -1.7% | 2.5%
COCc1nnc(NC(=O)COc2ccc3c(c2)OCO3)s1 | -23.2% | 6.8% | 2.1% | -3.6% | 2.6%
Cc1ccc(S(=O)(=O)CCC(=O)OCC(=O)c2cc(C)ccc2C)cc1 | · | -2.6% | 2.6% | · | 3.7%
COc1ccc2[nH]c(C)c(CN3CCCCC3)c(=O)c2c1 | -0.6% | 9.5% | -0.7% | 5.1% | -2.4%
SMILES | FBPA Giardia inh | Sm TGR block | Tb PYK inh | LmPK inh | RE007 growth inh
S=c1[nH]nc(-c2ccco2)n1Cc1ccccc1 | -4.1% | -0.6% | ? | 14.1µM* | 19.9%
CC1(C)c2ccccc2N2CCC(=O)NC21/C=C/c1ccco1 (stereo unspecified) | -10.9% | 25.1µM* | -16.2% | -1.6% | -28.0%
C/C(=N/NC(=O)c1ccc2c(c1)OCO2)c1ccc(NC(=O)C(F)(F)F)cc1 | 0.0% | 0.5% | -4.2% | 3.8% | 8.9%
COc1ccc(C(=O)n2nc(-c3ccco3)nc2SC)cc1OC | -23.5% | 10µM* | -15.8% | 8.3% | -20.3%
Clc1cccc(Cl)c1/C=C/c1nc2ccccc2[nH]1 | -14.4% | -22.0% | -5.4% | ? | ?
CCC(=O)n1nc(-c2ccco2)nc1SCc1ccccc1 | -11.3% | 8.91µM* | 4.9% | -3.5% | 11.9%
COC(=O)c1sc(N)c(C(=O)OC)c1Cn1ncc(Cl)c(Cl)c1=O | -10.0% | 0.316µM* | -12.0% | 4.0% | 1.0%
CC[n+]1ccc(/C=C/c2ccc(N(C)C)cc2)c2ccccc21 | -13.8% | -21.3% | ? | 15.8µM* | 12.6µM*
CN(C)S(=O)(=O)c1cc(NC(=O)c2ccc(-n3ccnc3)c([N+](=O)[O-])c2)ccc1Cl | 23.7% | -0.6% | 4.2% | 3.2% | 4.2%
Cc1ccc(/C=C2/SC(=S)N(C3CCCCC3)C2=O)o1 | 0.4% | 44.7µM* | -5.6% | 5.7% | -3.5%
C=CCc1cc(C=C2C(=O)N(C)C(=O)N(C)C2=O)cc(OCC)c1OCc1ccccc1 | -12.4% | 31.6µM* | ? | 0.5% | -9.1%
CC(C)N(C(=O)CSc1cn(CC(=O)N2CCCCCC2)c2ccccc12)C(C)C | · | -3.8% | -27.5% | · | ·
COc1cc(NCCCC(C)N)c2ncccc2c1 (stereo unspecified) | ? | 35.5µM* | -14.2% | -12.4% | -21.7%
CCCCCCCCSC1=CC(=O)C(OC)=C(OC)C1=O | · | · | 14.1µM* | · | -7.8%
CCCNC(=O)C1CCC(Cn2c(=O)c3sccc3n(CC(=O)Nc3ccccc3C)c2=O)CC1 (stereo unspecified) | · | -0.3% | 2.0% | · | ·
Cc1ccc(-c2nc3cc(N)ccc3o2)cc1 | -0.5% | 6.3% | -3.4% | ? | -23.0%
Cc1ccccc1OCc1nnc(SCC(=O)NCc2ccco2)n1C | 0.2% | -9.8% | -3.5% | 4.4% | -11.4%
CCN(CC)CCN=Cc1c(O)n(Cc2ccco2)c(=O)[nH]c1=O | 3.4% | -24.1% | -2.2% | 2.1% | 9.2%
CN(C)c1ccc(C(=S)N2CCN(c3ccc([N+](=O)[O-])cc3)CC2)cc1 | 7.92µM* | 8.4% | ? | -6.9% | -3.4%
CCc1cccc(NC(=O)CSc2ncc3c(n2)-c2ccccc2N(CC)S3(=O)=O)c1 | · | 3.2% | 2.8% | · | ·
COC(=O)C1C(=O)c2c(n[nH]c2C)CC1(C)C (stereo unspecified) | 0.2% | -8.2% | 6.2% | -4.1% | 15.0%
Cc1cccc(-c2nc(Cn3c(SCc4cc(C)ccc4C)nc4ccncc43)c(C)o2)c1 | · | 79.4µM* | -15.1% | · | ·
O=C(/C=C/c1ccco1)Nc1ccc(Cl)c(S(=O)(=O)N2CCOCC2)c1 | -4.5% | 8.91µM* | -2.3% | 3.2% | 5.2%
CCC1=C/C(=C/c2sc3ccccc3[n+]2CC)CC(C)(C)C1 | -27.1% | 1.78µM* | ? | 6.3% | -11.8%
COc1cc(NCCCCC(C)N)c2nccc(C)c2c1 (stereo unspecified) | · | · | -2.4% | · | -3.9%
COc1ccc(NC(=O)c2cccc(OC(F)F)c2)cc1Cl | -16.9% | -14.7% | -12.8% | -5.2% | -35.9%
